The values that follow come from PubChem BioAssay AID1222 (Sanford-Burnham Center for Chemical Genomics, 2008).

Each structure is given as a SMILES string. Screen size: about 190,000 compounds; fewer than 10 were called active.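 The calls were made as follows: active = EC50 below 50 µM in the dose-response confirmation; inactive = the rest.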 The list is a sample of the results. Entries with a potency or affinity are not part of this list.

This assay is described as follows: rescue of cells from ER stress-induced death, primary screen, 384-well, CSM14.1, thapsigargin, ATP luminescence (AID 1222).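 Also: death triggered by thapsigargin at about 15 µM added after 2 h compound pretreatment; cell ATP read after overnight thapsigargin exposure of roughly 18 to 22 hours; reference of the scale not given here.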 Conditions: CSM14.1 thapsigargin-induced death rescue, at 20 µM, stronger effect = higher value.
In the case of `O=C(Nc1nnc(-c2ccco2)o1)c1ccc2ccccc2c1`, the cellular ATP content (survival) is 11.1% (inactive).
In the case of `Cc1cc(NC(=O)CCC(=O)N(CC(=O)NC2CCCC2)c2ccccc2)no1` it was 0.5% (inactive); in that of `O=c1cc(COn2nnc3ccc(C(F)(F)F)cc32)nc2sccn12`, -1.8% (inactive).
In the case of `O=C(Nc1ccc2nc(-c3cccnc3)[nH]c2c1)C12CC3CC(CC(C3)C1)C2` it was -3.6% (inactive).
Under `c1ccc(-c2nccc(-c3ccc(-n4cnc5ccccc54)cc3)n2)cc1` stands -0.9% (inactive).
Consider `Cc1ccc(/C(O)=C2\C(=O)C(=O)N(CCc3c[nH]c4ccccc34)C2c2cccnc2)cc1` (stereo not drawn), for which the cellular ATP content (survival) is 1.1% (inactive).
Under `CCCN1C(=O)/C(=C/c2ccc(N3CCCC3)c(C)c2)NC1=S` stands -2% (inactive); under `CCN1C(=O)/C(=C/c2ccc(N3CCCC3)cc2)NC1=S`, 0.3% (inactive).
Under `O=C(COC(=O)CCNS(=O)(=O)c1ccc2c(c1)OCCO2)NC1CCCc2ccccc21` (stereo not drawn) stands -0.1% (inactive); under `CCc1nnc(NC(=O)CCC(=O)NC2CCCCC2)s1`, -0.3% (inactive); under `CCCCNC(=O)Cc1ccc(Br)cc1`, 0.7% (inactive).
Under `CC1CCC2C(=O)N(c3ccc(Cc4ccncc4)cc3)C(=O)C2C1` (stereo not drawn) stands 0.4% (inactive); under `CC1(C(=O)NCCN2CCOCC2)C=CC2(CCCCC2)N1C(=O)c1ccccc1` (stereo not drawn), -4.5% (inactive); under `CC(=O)OCc1cc(-c2nn(C)c(=O)c3ccccc23)ccc1C`, 1.5% (inactive).
On to `O=C(N/N=C/c1ccccc1OC(F)F)C1=COCCO1`, for which the cellular ATP content (survival) was 0.4% (inactive).
Under `O=S1(=O)C=CC(Sc2nc3ccccc3[nH]2)C1` (stereo not drawn) stands 7.3% (inactive); under `Cc1ccc(S(=O)(=O)N2CCN(C(C)CC(=O)O)CC2)cc1` (stereo not drawn), -0.8% (inactive).
In the case of `O=C(OCCCC(=O)N1CCOCC1)c1ccccc1` it was -1% (inactive).
In the case of `COc1cc(CN(C(=S)NCC(=O)NC2CCCC2)C2CCCC2)cc(OC)c1OC` it was 0.8% (inactive); in that of `CCOc1ccc(Nc2nc(Cc3nnc(SCC(=O)NC4CCCCC4)n3C)cs2)cc1`, -0.1% (inactive); in that of `COc1ccc(C(=O)OCC(=O)N(C)C2CCS(=O)(=O)C2)cc1S(=O)(=O)N1CCCc2ccccc21` (stereo not drawn), 1.7% (inactive).
In the case of `COc1ccc2c(c1)N(C(=O)CSc1n[nH]c(C)n1)C(C)(C)C=C2C`, the cellular ATP content (survival) is 5.3% (inactive).
In the case of `COc1ccc(/C=C/C(=O)OCC(=O)Nc2cc(C(F)(F)F)ccc2Cl)cc1` it was -2.1% (inactive); in that of `Cc1cc(C)c(C(=O)CN2C(=O)NC3(CCCCC3)C2=O)cc1C`, -0.6% (inactive).
On to `COc1ccc(S(=O)(=O)Oc2cccc(/C=N/N=C3/NC(=O)C(CC(=O)O)S3)c2)cc1` (stereo not drawn), for which the cellular ATP content (survival) was 7.5% (inactive).
In the case of `CCCN1CCC(NC(=O)Nc2cc(Cl)ccc2OC)CC1` it was 0.1% (inactive); in that of `CC(=O)N1CCN(c2ccc([N+](=O)[O-])c(NCc3cccnc3)c2)CC1`, -0.8% (inactive).
In the case of `N#Cc1cc(-c2ccccc2)nc(Oc2ccc(Cl)cc2)n1` it was -1.2% (inactive); in that of `CCCn1nc2cc(C(=O)NCc3ccc(OC(F)(F)F)cc3)ccc2c1OCC`, -1.1% (inactive); in that of `Cc1ccc(S(=O)(=O)c2nc(-c3ccccc3)oc2NCc2cccnc2)cc1`, 3.8% (inactive).
Under `Cc1ccc(Nc2nc(-c3ccc(S(=O)(=O)N4CCOCC4)cc3)cs2)cc1Cl` stands -1.8% (inactive); under `CC(C)(C)N/N=C/c1c(O)n(-c2ccc(Cl)cn2)c(=O)c2ccccc12`, -1.2% (inactive).
As to `O=C(Nc1cccc(C2OCCCO2)c1)c1cccs1`, the cellular ATP content (survival) is -3.3% (inactive).
With `O=C(c1ccc2ccccc2c1)c1c[nH]cc1-c1ccccc1`, the cellular ATP content (survival) is 0.1% (inactive).
Under `Cc1ccccc1NC(=O)C12CC3CCC1(C)C3(C)CO2` (stereo not drawn) stands 3.2% (inactive).
In the case of `CC12COC3(C(=O)Nc4ccccc4)CC1CCC32C` (stereo not drawn) it was 0.2% (inactive); in that of `CN(C1CCCCC1)S(=O)(=O)c1ccc(NC(=O)CCC(=O)O)cc1`, -1.8% (inactive).
Turning to `O=C(N[C@@H](Cc1ccccc1)C(=O)O)c1cccnc1`, the cellular ATP content (survival) is -0.2% (inactive).
In the case of `O=[N+]([O-])c1ccc(Nc2nc(Cl)nc(NCCO)n2)cc1` it was -0.9% (inactive); in that of `Cc1ccc(S(=O)(=O)N2CCN(C(=O)CSc3nnc(C)c(=O)[nH]3)CC2)cc1`, 0.3% (inactive); in that of `O=C(NC(=S)N1CCN(c2ccccn2)CC1)c1ccco1`, -0.1% (inactive).
Under `COc1ccccc1NC(=O)C/C(C)=N/NC(=O)COc1c(Br)cc(Br)cc1OC` stands 2.1% (inactive).
In the case of `CCC(=O)N1CCc2cc(S(=O)(=O)CCC(=O)Nc3ccc(CC)cc3)ccc21` it was -3.3% (inactive).
Take `O=c1[nH]c(CSc2nnc(-c3ccccc3)n2C2CCCCC2)nc2ccccc12`: the cellular ATP content (survival) was 0.3% (inactive).
Under `CC1C(c2ccccc2)=[N+]([O-])C2(CCCCC2)N1O` (stereo not drawn) stands -0.2% (inactive); under `Cn1c(=O)c2c(nc(CN3CCN(Cc4ccccc4)CC3)n2CCN2CCOCC2)n(C)c1=O`, 2.6% (inactive).
Under `CCOc1ccccc1-n1c(SCC(=O)Nc2nccs2)nnc1-c1ccoc1C` stands 1.4% (inactive).
As for `O=c1[nH]c(CCC2CCCC2)nc2ccccc12`, the cellular ATP content (survival) is -3.1% (inactive).
